# From the supplement of paper PMC6555819
# Test system: FXR:RXRa (NR concentration 270 nM, RXRa partner concentration 90 nM)
# Experiment: PBM binding z-score (relative to random genomic background probes); higher = stronger binding; sequences stand for … in GC…GCGATTGACAGCGTAGAATGAAGG
# Procedure, shortened: (§1)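 Ligand-free nuclear receptor dimers were applied to custom Agilent 4×180K protein-binding microarrays whose double-stranded probes carried direct-repeat seeds, single-nucleotide variants, half-site ablations and random human genomic background sequences in 34-nt variable regions. Incubation lasted 1 h. Binding z-scores were computed against the random background probes from regression-normalized fluorescence.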
row,Sequence,PBM binding z-score
1,TTACCAAGGTGAAGGTCGTTGACCCCTCTGTAGA,6.12
2,TAGCCTAGGTCAGACCGGGCCAGTATACGCTATA,2.15
3,CCTTACGGGTCAAGATTATAGCACGGGTGGTACG,4.99
4,CGAACTAGGTCACGAAAGGTCAAAGTCGAATGAC,7.73
5,ATCTCTAGGTAAAGTTAGTTCAGTGAATGCAAAT,0.83
6,AATACAGGGTCATCCTAGGCCAGAGTACGCACAG,7.59
7,TCTATTAGTTGAGTAGGGCAACCGAAACAGCGGA,0.117
8,TTTAGCAGGCCAGAGGGTCACTCAAGAGGTACGG,0.67
9,TCATATAGGTAAATCCTAGGTGAAAGTCCGATCT,0.916
10,CCTTACGGGTCACTCCAGGTAATAGCATCGGAGT,5.01
11,CCTTACGGGTCACTGACAAGTTATAGCATTTGGA,5.46
12,CCTACTGGACCAAAAAGGTCATTGATGCCGATAA,3.74
13,CGTCCAAGGTCAATGCTATGTCAGTGAAAGCATT,6.33
14,CCGACTGGGGCAGAAAGGCTACCATACCATCCGG,-0.561
15,CGAACGAGGGCATGATTTGATAGCAAATGCCGAT,0.047
16,CGTCCAAGGTTAGAGAGGTCAGTGAATGCCGAGT,2.67
17,GCGACTGGGGCAAAGCAGGTTAACATAAGGTTGG,0.921
18,CCTACTGGGCCATTCAGAGGTCATTTATCATATG,2.65
19,AGTCAAAGTTCACTAGGTAACGTAAGATTCAGCT,5.37
20,TGTCACAGTTCAAAGGTAACGTAAGTATCCACAC,4.13

row,Sequence,PBM binding z-score
1,TCTAGATGGTCACGGAGGTCACACACGACGGGTA,3.7
2,ATCTCTAGGTAACCAAGTTAAGTGAATGCCGAAC,0.211
3,ACTAGCAGGCCAAGGGGCACTCAAGATTAGTCCG,-0.336
4,GCTGCTAGGTCAACTGATGCTCAGCTAAAGCTCG,4.03
5,TCTACTAGGTCAACGATGGTCAGCTAATCTGCTA,3.61
6,AGAACGAGGGCAATGAGGTGATAGCACGGGTGGC,0.341
7,ACTATTACTTGAGACGAGGGCAACCGATAGGTTG,0.529
8,GGAACGTGGGCATTCGAGTTGATAGCATGGCGAT,-0.541
9,CGAACGAGGGCATGAGTTGATAGCGAATGCCGAT,0.658
10,AGTCCAAGTTCATCTAGGTAACGTAAGATATGCT,3.42
11,GCTAGTTGGTCAGTATAAGGTCACACACCGGTCG,3.04
12,TCGAGTAGGTAAGGGGCATTCAGAATGGCGTCGA,-0.106
13,GCTAGCAGGACATTTGGGTCACTCAATGACGGGC,0.0183
14,TAACCAAGGTGAAGGTCGTTGATCCCTCTGTAGA,2.07
15,TAGCCTAGGTCAGATCGGGCCAATATACGCTATA,1.51
16,ATCTCTAGGTAAAGATAGTACAGTGAATGCAAAT,0.368
17,CAAACTAGGTGAAAGGTCAAAGTCGAGCCAACCA,6.87
18,CCTCGCAGGACAACAGGAGGTCAGAGCTGCCAGA,0.787
19,ACTAGCAGGCCAAGTTTTGGTCACTCAAACAAAG,-0.294
20,ACTAGCAGGCCAAGGGTCGCTCAAGATTAGTCCG,-0.247

# Test system: LXRa:RXRa (NR concentration 270 nM, RXRa partner concentration 90 nM)
# Experiment: as above
# Procedure, shortened: as §1
row,Sequence,PBM binding z-score
1,TTACCAAGGTGAAGGTCGTTGACCCCTCTGTAGA,5.25
2,TAGCCTAGGTCAGACCGGGCCAGTATACGCTATA,1.09
3,CCTTACGGGTCAAGATTATAGCACGGGTGGTACG,3.15
4,CGAACTAGGTCACGAAAGGTCAAAGTCGAATGAC,8.18
5,ATCTCTAGGTAAAGTTAGTTCAGTGAATGCAAAT,3.72
6,AATACAGGGTCATCCTAGGCCAGAGTACGCACAG,6.64
7,TCTATTAGTTGAGTAGGGCAACCGAAACAGCGGA,-0.0688
8,TTTAGCAGGCCAGAGGGTCACTCAAGAGGTACGG,0.761
9,TCATATAGGTAAATCCTAGGTGAAAGTCCGATCT,0.69
10,CCTTACGGGTCACTCCAGGTAATAGCATCGGAGT,5.21
11,CCTTACGGGTCACTGACAAGTTATAGCATTTGGA,3.31
12,CCTACTGGACCAAAAAGGTCATTGATGCCGATAA,4.82
13,CGTCCAAGGTCAATGCTATGTCAGTGAAAGCATT,4.8
14,CCGACTGGGGCAGAAAGGCTACCATACCATCCGG,-0.818
15,CGAACGAGGGCATGATTTGATAGCAAATGCCGAT,-0.148
16,CGTCCAAGGTTAGAGAGGTCAGTGAATGCCGAGT,3.01
17,GCGACTGGGGCAAAGCAGGTTAACATAAGGTTGG,0.436
18,CCTACTGGGCCATTCAGAGGTCATTTATCATATG,4.36
19,AGTCAAAGTTCACTAGGTAACGTAAGATTCAGCT,5.1
20,TGTCACAGTTCAAAGGTAACGTAAGTATCCACAC,3.82

row,Sequence,PBM binding z-score
1,TCTAGATGGTCACGGAGGTCACACACGACGGGTA,3.91
2,ATCTCTAGGTAACCAAGTTAAGTGAATGCCGAAC,0.255
3,ACTAGCAGGCCAAGGGGCACTCAAGATTAGTCCG,-0.192
4,GCTGCTAGGTCAACTGATGCTCAGCTAAAGCTCG,2.63
5,TCTACTAGGTCAACGATGGTCAGCTAATCTGCTA,3.2
6,AGAACGAGGGCAATGAGGTGATAGCACGGGTGGC,0.494
7,ACTATTACTTGAGACGAGGGCAACCGATAGGTTG,0.528
8,GGAACGTGGGCATTCGAGTTGATAGCATGGCGAT,-0.612
9,CGAACGAGGGCATGAGTTGATAGCGAATGCCGAT,0.274
10,AGTCCAAGTTCATCTAGGTAACGTAAGATATGCT,3.23
11,GCTAGTTGGTCAGTATAAGGTCACACACCGGTCG,2.87
12,TCGAGTAGGTAAGGGGCATTCAGAATGGCGTCGA,-0.02
13,GCTAGCAGGACATTTGGGTCACTCAATGACGGGC,-0.0744
14,TAACCAAGGTGAAGGTCGTTGATCCCTCTGTAGA,2.07
15,TAGCCTAGGTCAGATCGGGCCAATATACGCTATA,1.46
16,ATCTCTAGGTAAAGATAGTACAGTGAATGCAAAT,1.08
17,CAAACTAGGTGAAAGGTCAAAGTCGAGCCAACCA,6.26
18,CCTCGCAGGACAACAGGAGGTCAGAGCTGCCAGA,1.63
19,ACTAGCAGGCCAAGTTTTGGTCACTCAAACAAAG,-0.403
20,ACTAGCAGGCCAAGGGTCGCTCAAGATTAGTCCG,0.0805
